High-throughput results as filed in PubChem.
FBPA coupling cs = inhibits coupling enzyme system, counter-screen for aldolase hits | coupling enzyme system counterscreen, AmpLite Red fluorescence | AID 2472 | 290,000 compounds, 0.67% hits | activity change, negative = inhibition, % at 58.2 µM, hits read low; in the data active = activity change below about -30%
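Coupling enzymes only (glyceraldehyde-3-phosphate) + compound, at 57.5 uM final, 10 min RT; add substrate/coupling/AmpLite Red mix, 20 min RT; fluorescence ex 525/em 598 nm. Actives flag coupling-system interference.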
Tau FP inhib = tau fibrillization inhibition (FP); P10636; K18 P301L tau heparin fibrillization, Alexa594 FP, 6 h; Potency, µM (titrated, usually from 57.7 µM), for inactives: at the highest dose activity, negative = inhibition, actives largely listed as inhibitors; 280,000 compounds, 0.39% hits; AID 1468; note: potency is the fitted concentration of half-maximal effect; nearly all actives have a fitted effect of over 55% in size
Target sequence (P10636 561-689 P618L limits assumed): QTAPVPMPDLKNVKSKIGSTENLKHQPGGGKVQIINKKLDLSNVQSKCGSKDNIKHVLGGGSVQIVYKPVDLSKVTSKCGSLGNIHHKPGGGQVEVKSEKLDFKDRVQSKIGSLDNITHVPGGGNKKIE
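FP of Alexa 594-tau after heparin (20 uM) induction. Substrate: human K18 P301L, 15 uM unlabeled, 0.24 uM labeled. Buffer 100 mM sodium acetate pH 7. 6 hr, 37 C.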
Tau ThT inhib = inhibitors of human tau fibril formation, thioflavin T binding; recombinant tau K18 P301L, heparin-induced fibrillization, ThT fluorescence; Potency, µM (doses to about 57.4 µM), inactives show top-dose activity, negative = inhibition, usual class: inhibitors; 270,000 compounds, 2.1% hits; AID 1460; note: potency is the fitted concentration of half-maximal effect; nearly all actives have a fitted effect of over 55% in size
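Using a mix of unlabeled (15 uM) and Alexa 594-labeled (0.24 uM) tau K18 P301L, heparin-triggered fibrillization over 6 hr at 37 C was scored by ThT fluorescence.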
Tau fluor counter = counter-screen for tau fibril formation inhibitors; tau K18 P301L (four-repeat tau fragment) Alexa594 fluorescence, heparin fibrillization; 280,000 compounds, 0.93% hits; Potency, µM (series often up to 57.7 µM), for inactives: top-dose activity change, negative = decrease; note: potency is the fitted concentration of half-maximal effect; nearly all actives have a fitted effect of over 55% in size
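Human K18 P301L tau (15 uM unlabeled plus 0.24 uM Alexa 594-labeled, final) in 100 mM sodium acetate pH 7 was mixed with compound and 20 uM heparin and incubated 6 hr at 37 C.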
USP1 inh = inhibitors of human USP1/UAF1 deubiquitinase; O94782; recombinant USP1/UAF1, Ub-Rhodamine cleavage fluorescence; Potency, µM (top dose mostly 57.1 µM), for inactives: top-dose activity change, negative = inhibition, most hits filed as inhibitors; 390,000 compounds, 0.23% hits; note: potency is the fitted concentration of half-maximal effect; nearly all actives have a fitted effect of over 60% in size
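1 nM enzyme complex + cpd, 15 min RT; start with Ub-Rho 150nM final; kinetic fluorescence ex 480/em 540, 6 reads q60 s. Buffer 50mM HEPES pH 7.8, 0.5mM EDTA, 0.1 mg/ml BSA, 1mM TCEP, 0.01% Tween-20.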
Active calls of the source: *; u = inconclusive; x = no result given; ! = not active in a repeat; [ ] = another dose, or the depositor's remark. This is a sample that favours compounds with a hit; in the whole collection about 2.3% have one here. Unless noted, calls come from the whole dose curve; as a rule, active = well fitted curve in the direction sought with a large enough effect; inconclusive = small, poorly fitted or top-dose-only effect, or another doubt; inactive = no such curve, though single readings can be large; an effect the other way counts as inactive or inconclusive. % is set by controls: 0 for no effect and ±100 for the full control effect.

SMILES | FBPA coupling cs | Tau FP inhib | Tau ThT inhib | Tau fluor counter | USP1 inh
CCOc1ccc2nc(N=Nc3c(O)[nH]c(=O)[nH]c3=O)sc2c1 | 0 | 1% | 4.5µM* | -17% | -29%
O=C(CNC(=O)c1cccs1)NCC(=O)OCC(=O)c1ccc([N+](=O)[O-])cc1 | 1 | u | u | -10% | -27%
O=C(O)c1ccc2c(c1)C1C(Cl)C(Sc3ccccc3[N+](=O)[O-])CC1C(c1cccc([N+](=O)[O-])c1)N2 (stereo unspecified) | 2 | -2% | u | -25% | u
C=CCc1cc(C=C2C(=O)N(C)C(=O)N(C)C2=O)cc(OCC)c1OCc1ccccc1 | 1 | u | 25µM* | -14% | u
CC(C)[C@H](NC(=O)[C@H](CCC(=O)O)NC(=O)[C@H](Cc1ccccc1)NC(=O)[C@@H](C)NC(=O)[C@@H](N)Cc1ccc(O)cc1)C(=O)N[C@H](C(=O)NCC(N)=O)C(C)C | 0 | x | x | x | x
CN1C[C@@H](C(=O)N[C@@]2(C)O[C@]3(O)C4CCCN4C(=O)[C@@H](Cc4ccccc4)N3C2=O)C=C2c3cccc4[nH]cc(c34)C[C@@H]21 (stereo partly specified) | -32* | u | u | u | x
CCCNC(=O)c1c(N)n(CC2CCCO2)c2nc3ccccc3nc12 (stereo unspecified) | -51* | u | u | u | u
C/C1=C\[C@@H](C)C/C=C/[C@H]2[C@@H]3O[C@]3(C)[C@@H](C)[C@H]3[C@H](Cc4c[nH]c5ccccc45)NC(=O)[C@]32C(=O)/C=C/C(=O)[C@@H]1O | -1 | -19% | 0.89µM* | u | -28%
CCN(CC)c1ccc(CC2C(=O)N(C)C(=O)N(C)C2=O)cc1 | 0 | u | u | 25µM*[fluorescent] | -22%
CN(C)C1C(=O)C(C(N)=O)C(=O)C2(O)C(=O)C3C(=O)c4c(O)cccc4C(C)(O)C3C(O)C12 (stereo unspecified) | -6 | 20µM* | 4.5µM* | u | x
COCCCOc1ccnc(CS(=O)c2nc3ccccc3[nH]2)c1C (stereo unspecified) | -1 | u | 10µM* | -25% | -8%
N[C@H]1C[C@H]1c1ccccc1 | 0 | x | x | x | x
Cc1c(N=Nc2c(O)[nH]c(=S)[nH]c2=O)c(=O)n(-c2ccccc2)n1C | -3 | u | u | -7% | 2%
N#CC(C#N)=Cc1cc(O)c(O)c(O)c1 | x | 22µM*! | 13µM*! | u | x
CCCCOC(=O)N(C)SN(C)C(=O)Oc1cccc2c1OC(C)(C)C2 | 0 | x | x | x | x
O=c1c(O)c(-c2ccc(O)c(O)c2)oc2c(O)c(O)cc(O)c12 | -57* | 7.9µM* | 3.5µM* | u | x
C[n+]1c(-c2ccccc2)c2cc(N)ccc2c2ccc(N)cc21 | -39* | x | x | x | u
CCCN1CCc2cc(O)cc3c2C1Cc1ccc(O)c(O)c1-3 (stereo unspecified) | x | 35µM* | 16µM* | 16µM*[quencher] | x
CCn1c(NN=O)nc2ccccc21 | -4 | -2% | 28µM* | -11% | -2%
Cc1ccc(/C=C2\C(=O)NC(=S)N(c3ccccc3F)C2=O)s1 | 5 | 1% | 18µM* | u | -15%
c1ccc2c(N3CCNCC3)nsc2c1 | -1 | u | 22µM* | -22% | -15%
ClC1=C(Cl)C(Cl)(C2(Cl)C(Cl)=C(Cl)C(Cl)=C2Cl)C(Cl)=C1Cl | -14 | x | x | x | x
CC(Cc1ccc(C(C)(C)C)cc1)CN1CC(C)OC(C)C1 (stereo unspecified) | -1 | x | x | x | x
CN1Cc2ccccc2[C@@H]2c3cccc4[nH]cc(c34)C[C@H]21 | -14 | u | 11µM* | u | x
Cc1nonc1OCCNc1ccc([N+](=O)[O-])c2cccnc12 | -5 | -11% | 7.1µM* | u | -12%
O=C(Nc1ccc(Br)cc1)c1ccc(Cl)c(S(=O)(=O)N2CCCCCC2)c1 | x | u | 9% | u | -25%
CN1C(=O)/C(=C/c2cccn2-c2ccc3ccccc3c2)C(=O)NC1=S | -10 | 32µM* | 16µM* | 18µM*[quencher] | -18%
O=C(NCCSc1c(-c2ccc(F)cc2)[nH]c2ccccc12)c1ccc(S(=O)(=O)N2CCOCC2)cc1 | x | -5% | -1% | 4.5µM*[quencher] | -22%
